# System: TNK1
# Conditions: concentration: 1 μM, replicates: in singlicate; n = 1
# 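Note: KINOMEscan kinase panel screen.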
row,Compound,%Inh
1,CCn1c(-c2nonc2N)nc2c(-c3ccccc3)ncc(OCCCN)c21.O=C(O)C(F)(F)F.O=C(O)C(F)(F)F [GSK260205],1%
2,Cc1ccc(-c2ccc3occ(-c4ccc(S(C)=O)cc4)c3c2)nn1 (stereo not drawn),0%
3,Cn1cc(-c2ccc3c(c2)CCN3C(=O)Cc2cc(F)cc(F)c2F)c2c(N)ncnc21 [GSK2634140],8%
4,COc1ccc(C)c(Nc2ccnc(Nc3ccc(-c4cnc[nH]4)cc3)n2)c1.Cl [GW784041],44%
5,c1ccc(Oc2ccc(Nc3ccnc4cc(-c5ccc(CN6CCCCC6)o5)ccc34)cc2)nc1 [GW567143],56%
6,CN(c1ccc(F)c(NC(=O)c2cccc(OC(C)(C)C#N)c2Cl)c1)c1ccc2nc(NC(=O)C3CC3)sc2n1,42%
7,COc1cc(Nc2nccc(N3CCC(NS(=O)(=O)c4ccc(NC(C)=O)cc4)CC3)n2)cc(OC)c1OC [GSK1379825],6%
8,Cc1ccc(C)c(NC(=O)Nc2ccc(C)c(-c3ccc(C(=O)Nc4ccncc4)cc3)c2)c1 [GSK1398473],7%
9,CCNc1nccc(-c2c(-c3ccc(F)cc3)ncn2C2CCN(C)CC2)n1,0%
10,Cc1ccc(NC(=O)c2cccc(N3CCCCC3)c2)cc1-c1ccc(C(=O)NCC2CC2)cc1 [GSK1917008],6%
11,Cl.Cl.NCC(NC(=O)c1cc(-c2cccnc2)c(-c2ccnc3[nH]ccc23)s1)c1ccccc1 (stereo not drawn) [GSK1323434],0%
12,COc1cccc(-c2nc(-c3ccccc3)[nH]c2-c2ccncc2)c1 [SB-610250],0%
13,Cn1cc(-c2cnc(N)c3c(-c4ccc5c(c4)CCN5C(=O)Cc4ccccc4)csc23)cn1 [GSK2593074],19%
14,CN(C)CCNS(=O)(=O)c1ccc(-c2ccnc3[nH]ccc23)cc1 [GSK977620],0%
15,O=C(Nc1n[nH]c2nc(-c3cccc(O)c3)ccc12)C1CC1 [SB-711805],4%
16,Nc1cccc(-c2ccc3c(N)n[nH]c3c2)c1 [GSK2193613],0%
17,Cl.O=C(Nc1ccc(Oc2ccc3[nH]c(NC(=O)c4ccco4)nc3c2)cc1)Nc1cc(C(F)(F)F)ccc1F [GW683134],56%

row,Compound,%Inh
1,COc1cccc2c(-c3ccncc3)c(-c3ccc(F)cc3)nn12 [GW468513],0%
2,COc1cc(Nc2ccnc3cc(-c4ccncc4)ccc23)cc(OC)c1OC.Cl [GW494610],40%
3,O=C(O)C(F)(F)F.O=c1[nH]ccc2nc(N[C@@H]3CCNC3)nc(Nc3ccc4c(c3)S(=O)(=O)CC4)c12 [GSK2181306],31%
4,Cl.N#CCc1ccc(Nc2nccc(Nc3ccc(Oc4ccccc4)cc3)n2)cc1 [GW639905],59%
5,Cc1ccc(O)cc1Nc1ccnc2cc(-c3ccc(CN4CCCCC4)o3)ccc12 [GW557777],0%
6,Cl.Cl.NC(CNC(=O)c1cc(Br)c(-c2ccnc3[nH]ccc23)s1)c1ccccc1 (stereo not drawn) [GSK1322949],14%
7,CN(c1ccc2c(c1)nc(NCc1ccccc1)n2C)c1ccnc(Nc2ccc(CS(C)(=O)=O)cc2)n1.Cl [GW811603],25%
8,Cc1ccc(O)cc1Nc1ccnc2ccc(C(C)(C)C)cc12 [GW856805],69%
9,COC(=O)Nc1nc2ccc(Oc3ccc(NC(=O)Nc4cc(C(F)(F)F)ccc4F)cc3)cc2[nH]1.Cl [GW654607],48%
10,Cn1cc(-c2ccc3c(c2)CCN3C(=O)Cc2cc(F)cc(C(F)(F)F)c2)c2c(N)ncnc21 [GSK2635225],10%
11,COc1cccc(CC(=O)N2CCc3cc(-c4cn(C)c5ncnc(N)c45)ccc32)c1 [GSK2608899],0%
12,N#Cc1cnc2cc(-c3cnc(CNCCN4CCOCC4)s3)ccc2c1Nc1ccc(Oc2ccccc2)cc1 [GW664114],99%
13,O=C(Nc1n[nH]c2cc(-c3cccs3)ccc12)C1CC1 [SB-731284],0%
14,CN(C)CCOc1ccc(-c2cc(-c3ccc(Cl)c(O)c3)c(-c3ccncc3)[nH]2)cc1.Cl.Cl [SB-684387],28%
15,Cc1cccc(Nc2nc(NCCN)ncc2C(N)=O)c1 [GSK1292139],0%
16,COC(=O)Nc1nc2cc(Oc3ccc(NC(=O)Nc4cccc(SC)c4)cc3)ccc2[nH]1.Cl [GW697999],4%

# Source: PMC5540273 (PLoS ONE, 2017)
